Test results: PubChem BioAssay (EPA / NIEHS)
Results filed as inconclusive are left out. Calls of active or inactive are those of the source. How the source made its calls, unless noted: active means hit-call score of the fitted dose curve at least 0.9, where 1 is the maximum; inconclusive means response in the unintended direction; inactive means score below 0.9.

Experiments:
[1] = target: Androgen receptor (Homo sapiens) (UniProt P10275); experiment: ATG_AR_TRANS: Attagene TRANS-FACTORIAL HepG2 Assay for human Androgen Receptor (AR) (AID 2282973); conditions: HepG2 Attagene TRANS-FACTORIAL AR reporter transcription
Summary of the method: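 Transfected HepG2, 24 h treatment, chimeric NR-Gal4 driving GAL4-UAS reporters. mRNA induction by RT-PCR/capillary electrophoresis fluorescence; DMSO as negative control and baseline.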

[2] = Tanguay_ZF_120hpf_MUSC: Oregon State University Tanguay Lab 120 Hour Post-fertilization zebrafish Assay for Muscle Malformation (AID 2284401; active means hit-call score of the fitted dose curve at least 0.9, where 1 is the maximum; inactive means score below 0.9)
Summary of the method: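 Dechorionated Tropical 5D wild-type zebrafish embryos exposed statically from 6 to 120 hpf at 28C, one per well, in 0.64% DMSO. Muscle malformation scored present/absent by brightfield microscopy at 120 hpf, fitted against DMSO.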

[3] = target: Cytochrome P450 2C18 (Homo sapiens) (UniProt P33260); experiment: NVS_ADME_hCYP2C18: NovaScreen (NVS) CYP450-related Enzyme Activity (ADME) Assay for human CYP2C18 (AID 2283103; active means hit-call score of the fitted dose curve at least 0.9, where 1 is the maximum; inactive means score below 0.9)
Summary of the method: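 Cell-free recombinant human CYP2C18 with fluorogenic substrate; fluorescence intensity read 0.5 h after dosing. Single-point screen at 10 uM in duplicate, then concentration-response up to 20 uM; loss of signal fitted against acetonitrile baseline.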

[4] = target: human CYP2C8, CYP2C8 (gene 1558) (UniProt P10632); experiment: NVS_ADME_hCYP2C8: NovaScreen (NVS) CYP450-related Enzyme Activity (ADME) Assay for human CYP2C8 (AID 2283104; active means hit-call score of the fitted dose curve at least 0.9, where 1 is the maximum; inactive means score below 0.9)
Summary of the method: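 Recombinant human CYP2C8 with fluorogenic substrate, 0.5 h, fluorescence intensity; signal loss fitted versus acetonitrile. Screened in duplicate at 10 uM, then actives run in concentration-response up to 20 uM.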

[5] = target: human CYP2J2, CYP2J2 (gene 1573) (UniProt P51589); experiment: NVS_ADME_hCYP2J2: NovaScreen (NVS) CYP450-related Enzyme Activity (ADME) Assay for human CYP2J2 (AID 2283106)
Summary of the method: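 Cell-free assay of recombinant CYP2J2 with a fluorogenic substrate, read 1 h after dosing; loss of signal versus acetonitrile. Primary screen at 10 uM in duplicate, then concentration-response up to 20 uM for chemicals passing threshold (e.g., 30% inhibition).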

[6] = target: human CYP4F12, CYP4F12 (gene 66002) (UniProt Q9HCS2); experiment: NVS_ADME_hCYP4F12: NovaScreen (NVS) CYP450-related Enzyme Activity (ADME) Assay for human CYP4F12 (AID 2283111)
Summary of the method: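 Cell-free fluorescence assay of recombinant human CYP4F12 activity on a specific substrate, read 0.5 h after dosing. Primary screen in duplicate at 10 uM, then concentration series for actives; loss of signal fitted against acetonitrile negative control.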

[7] = target: rat CYP2C12, Cyp2c12 (gene 25011) (UniProt P11510); experiment: NVS_ADME_rCYP2C12: NovaScreen (NVS) CYP450-related Enzyme Activity (ADME) Assay for rat CYP2C12 (AID 2283119)
Summary of the method: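 Cell-free recombinant rat CYP2C12 activity read by fluorescence 0.5 h after dosing; loss of signal versus acetonitrile control. Primary screen in duplicate at 10 uM; actives then run in concentration-response format.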

[8] = target: rat CYP2D1, Cyp2d1 (gene 266684) (UniProt P10633); experiment: NVS_ADME_rCYP2D1: NovaScreen (NVS) CYP450-related Enzyme Activity (ADME) Assay for rat CYP2D1 (AID 2283122)
Summary of the method: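 Cell-free fluorescence enzyme-activity assay on extracted rat CYP2D1 protein, read 0.75 h after dosing. Primary screen in duplicate at 10 uM; qualifying chemicals then run in concentration-response to 20 uM max, loss-of-signal versus acetonitrile baseline.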

[9] = target: human AMP-activated Protein Kinase, alpha 1 (AMPKa1), PRKAA1 (gene 5562) (UniProt Q13131); experiment: NVS_ENZ_hAMPKa1: NovaScreen (NVS) Enzymatic Assay for human AMP-activated Protein Kinase, alpha 1 (AMPKa1) (AID 2283130)
Summary of the method: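 Recombinant human AMPKα1 activity was measured cell-free by fluorescent substrate conversion with electrophoretic mobility-shift separation, 1 h after dosing. Duplicate single-point screening was at 25 uM; actives (≥30% inhibition) were retested in concentration-response up to 50 uM.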

[10] = target: human Ephrin type-B Receptor 2 (EphB2), EPHB2 (gene 2048) (UniProt P29323); experiment: NVS_ENZ_hEphB2: NovaScreen (NVS) Enzymatic Assay for human Ephrin type-B Receptor 2 (EphB2) (AID 2283156)
Summary of the method: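 Recombinant kinase with fluorescent substrate, product separated by electrophoretic mobility shift, read 1 h after dosing. Duplicate 25 uM screen, then singleton concentration-response to 50 uM max; loss of signal versus DMSO.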

[11] = target: human Fibroblast Growth Factor Receptor 1 (FGFR1), FGFR1 (gene 2260) (UniProt P11362); experiment: NVS_ENZ_hFGFR1: NovaScreen (NVS) Enzymatic Assay for human Fibroblast Growth Factor Receptor 1 (FGFR1) (AID 2283159);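 further: hits lower the signal so potencies describe inhibitors of the kinase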
Summary of the method: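 Cell-free recombinant kinase with fluorescent substrate, product separated by electrophoretic mobility shift; read 1 hour after dosing, loss of signal relative to DMSO. Initial screen in duplicate at 25 uM, actives followed in concentration series.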

[12] = target: human NIMA (Never In Mitosis Gene A)-Related Kinase 2 (NEK2), NEK2 (gene 4751) (UniProt P51955); experiment: NVS_ENZ_hNEK2: NovaScreen (NVS) Enzymatic Assay for human NIMA (Never In Mitosis Gene A)-Related Kinase 2 (NEK2) (AID 2283188)
Summary of the method: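 Cell-free NEK2 enzyme activity after 1 h exposure, read by fluorescence with electrophoretic mobility shift separating substrate and product. Primary screen in duplicate at 25 uM; actives then run as concentration series. Loss of signal versus DMSO scored.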

[13] = target: rat Monoamine Oxidase, MAO-B, Central (MAOBC), Maob (gene 25750) (UniProt P19643); experiment: NVS_ENZ_rMAOBC: NovaScreen (NVS) Enzymatic Assay for rat Monoamine Oxidase, MAO-B, Central (MAOBC) (AID 2283238)
Summary of the method: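 Compounds were first tested in duplicate at 25 uM against MAO-B from rat brain tissue; those passing the inhibition threshold were retested in concentration series up to 50 uM. Radiodetection by scintillation counting at 1.17 h, analysed against DMSO baseline.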

[14] = tested on: rat Monoamine Oxidase, MAO-A, Central (MAOAC), gene 29253; experiment: NVS_ENZ_rMAOAC: NovaScreen (NVS) Enzymatic Assay for rat Monoamine Oxidase, MAO-A, Central (MAOAC) (AID 2283243);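 further: potency refers to inhibition seen as signal drop below DMSO baseline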
Summary of the method: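 Rat brain tissue extract used as enzyme source in a cell-free radiometric assay, read by scintillation counting 1.5 hours after dosing. Loss of signal relative to DMSO baseline scored; primary screen at 25 uM in duplicate, actives followed up in concentration series.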

[15] = target: Norway rat Vesicular Monoamine Transporter (VMAT2), neurotransmitter transporter, Slc18a2 (gene 25549) (UniProt Q01827); experiment: NVS_TR_rVMAT2: NovaScreen (NVS) Transporter Assay for Norway rat Vesicular Monoamine Transporter (VMAT2), neurotransmitter transporter (AID 2283376);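 further: actives lower the bound radioligand signal below the DMSO level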
Summary of the method: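 Tissue: rat forebrain extract. Format: competitive radioligand binding, cell-free. Timepoint: 1 h. Readout: filter radiodetection/scintillation. Screen: 25 uM in duplicate, then concentration series for actives. Baseline: DMSO.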

[16] = ATG_M_32_XSP2: Attagene TRANS-FACTORIAL Multi-Species (XSP2) HepG2 Assay for M19 Transcription Factor (Internal Marker) (AID 2283826)
Summary of the method: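 Total RNA is taken from compound-treated HepG2 cells after 24 h and reverse-transcribed; reporter cDNA is PCR-amplified, end-labelled with 6-FAM, digested with HpaI for 2h at 37 C and sized by capillary electrophoresis. Activity is fitted in the positive direction against DMSO.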

Sequence of Androgen receptor (Homo sapiens) (P10275 whole entry, looked up, the tested form may be a part): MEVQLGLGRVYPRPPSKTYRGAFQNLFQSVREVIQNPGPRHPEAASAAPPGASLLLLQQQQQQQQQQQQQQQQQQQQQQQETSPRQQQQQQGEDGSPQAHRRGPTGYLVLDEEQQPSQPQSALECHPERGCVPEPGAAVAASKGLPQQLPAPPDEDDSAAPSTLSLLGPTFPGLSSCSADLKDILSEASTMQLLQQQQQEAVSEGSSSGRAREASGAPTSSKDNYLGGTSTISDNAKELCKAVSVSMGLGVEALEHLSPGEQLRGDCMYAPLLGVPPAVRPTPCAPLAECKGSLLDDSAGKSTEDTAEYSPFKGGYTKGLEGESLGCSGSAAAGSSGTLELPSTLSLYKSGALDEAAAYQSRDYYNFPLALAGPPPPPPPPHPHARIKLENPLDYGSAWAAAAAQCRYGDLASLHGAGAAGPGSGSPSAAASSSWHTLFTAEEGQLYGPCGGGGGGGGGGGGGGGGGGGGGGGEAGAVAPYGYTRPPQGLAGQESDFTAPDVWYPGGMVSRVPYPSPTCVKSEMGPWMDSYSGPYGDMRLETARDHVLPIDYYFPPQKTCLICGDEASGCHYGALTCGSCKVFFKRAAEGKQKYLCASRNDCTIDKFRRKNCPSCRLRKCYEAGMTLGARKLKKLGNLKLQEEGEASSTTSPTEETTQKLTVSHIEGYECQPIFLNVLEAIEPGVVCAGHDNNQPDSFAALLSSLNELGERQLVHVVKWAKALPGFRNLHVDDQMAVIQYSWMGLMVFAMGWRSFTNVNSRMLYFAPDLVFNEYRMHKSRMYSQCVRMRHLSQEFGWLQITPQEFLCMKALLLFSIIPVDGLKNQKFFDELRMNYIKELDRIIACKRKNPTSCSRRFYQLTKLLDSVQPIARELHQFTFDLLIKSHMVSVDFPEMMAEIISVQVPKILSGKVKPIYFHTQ
Sequence of Cytochrome P450 2C18 (Homo sapiens) (P33260 whole entry, looked up): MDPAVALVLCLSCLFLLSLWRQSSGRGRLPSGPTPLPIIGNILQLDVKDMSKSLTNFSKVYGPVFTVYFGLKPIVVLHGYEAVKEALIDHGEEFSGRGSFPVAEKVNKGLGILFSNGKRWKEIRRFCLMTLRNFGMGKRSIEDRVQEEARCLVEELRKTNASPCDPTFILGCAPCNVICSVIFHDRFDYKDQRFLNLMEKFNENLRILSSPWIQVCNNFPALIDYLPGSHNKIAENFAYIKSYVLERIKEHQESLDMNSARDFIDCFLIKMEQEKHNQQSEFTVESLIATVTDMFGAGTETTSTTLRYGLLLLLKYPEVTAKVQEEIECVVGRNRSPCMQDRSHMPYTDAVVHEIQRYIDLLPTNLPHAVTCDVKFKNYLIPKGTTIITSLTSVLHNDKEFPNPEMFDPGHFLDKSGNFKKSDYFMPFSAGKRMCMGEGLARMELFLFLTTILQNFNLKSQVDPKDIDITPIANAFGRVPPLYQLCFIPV
Sequence of human CYP4F12, CYP4F12 (gene 66002) (Q9HCS2 whole entry, looked up): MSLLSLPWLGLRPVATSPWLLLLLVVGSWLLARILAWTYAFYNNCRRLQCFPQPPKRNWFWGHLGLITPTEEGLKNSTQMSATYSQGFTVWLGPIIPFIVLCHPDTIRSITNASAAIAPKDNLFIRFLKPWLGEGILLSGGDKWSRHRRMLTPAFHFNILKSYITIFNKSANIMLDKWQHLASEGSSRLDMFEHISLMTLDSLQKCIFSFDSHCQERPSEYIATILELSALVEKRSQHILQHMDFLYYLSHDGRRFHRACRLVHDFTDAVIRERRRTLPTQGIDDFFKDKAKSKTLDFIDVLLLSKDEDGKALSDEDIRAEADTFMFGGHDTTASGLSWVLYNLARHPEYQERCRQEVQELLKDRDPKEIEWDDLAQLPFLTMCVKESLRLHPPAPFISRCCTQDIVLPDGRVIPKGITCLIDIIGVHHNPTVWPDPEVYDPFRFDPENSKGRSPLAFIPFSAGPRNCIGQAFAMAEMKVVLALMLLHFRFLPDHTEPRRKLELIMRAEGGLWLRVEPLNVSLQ
Sequence of rat CYP2C12, Cyp2c12 (gene 25011) (P11510 whole entry, looked up): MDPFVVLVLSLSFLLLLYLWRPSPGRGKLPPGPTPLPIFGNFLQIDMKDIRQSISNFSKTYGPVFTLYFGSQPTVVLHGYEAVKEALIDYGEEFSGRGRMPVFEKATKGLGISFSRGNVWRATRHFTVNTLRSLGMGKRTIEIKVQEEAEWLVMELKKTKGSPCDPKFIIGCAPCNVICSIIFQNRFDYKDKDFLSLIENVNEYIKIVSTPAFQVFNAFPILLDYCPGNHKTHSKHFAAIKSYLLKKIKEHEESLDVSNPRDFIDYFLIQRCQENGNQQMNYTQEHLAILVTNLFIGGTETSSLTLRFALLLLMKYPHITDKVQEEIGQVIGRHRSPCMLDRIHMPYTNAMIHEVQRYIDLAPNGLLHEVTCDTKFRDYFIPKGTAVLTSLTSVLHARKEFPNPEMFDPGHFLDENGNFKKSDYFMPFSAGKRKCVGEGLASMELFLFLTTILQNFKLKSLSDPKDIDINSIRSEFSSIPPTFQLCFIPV
Sequence of human Fibroblast Growth Factor Receptor 1 (FGFR1), FGFR1 (gene 2260) (P11362 whole entry, looked up): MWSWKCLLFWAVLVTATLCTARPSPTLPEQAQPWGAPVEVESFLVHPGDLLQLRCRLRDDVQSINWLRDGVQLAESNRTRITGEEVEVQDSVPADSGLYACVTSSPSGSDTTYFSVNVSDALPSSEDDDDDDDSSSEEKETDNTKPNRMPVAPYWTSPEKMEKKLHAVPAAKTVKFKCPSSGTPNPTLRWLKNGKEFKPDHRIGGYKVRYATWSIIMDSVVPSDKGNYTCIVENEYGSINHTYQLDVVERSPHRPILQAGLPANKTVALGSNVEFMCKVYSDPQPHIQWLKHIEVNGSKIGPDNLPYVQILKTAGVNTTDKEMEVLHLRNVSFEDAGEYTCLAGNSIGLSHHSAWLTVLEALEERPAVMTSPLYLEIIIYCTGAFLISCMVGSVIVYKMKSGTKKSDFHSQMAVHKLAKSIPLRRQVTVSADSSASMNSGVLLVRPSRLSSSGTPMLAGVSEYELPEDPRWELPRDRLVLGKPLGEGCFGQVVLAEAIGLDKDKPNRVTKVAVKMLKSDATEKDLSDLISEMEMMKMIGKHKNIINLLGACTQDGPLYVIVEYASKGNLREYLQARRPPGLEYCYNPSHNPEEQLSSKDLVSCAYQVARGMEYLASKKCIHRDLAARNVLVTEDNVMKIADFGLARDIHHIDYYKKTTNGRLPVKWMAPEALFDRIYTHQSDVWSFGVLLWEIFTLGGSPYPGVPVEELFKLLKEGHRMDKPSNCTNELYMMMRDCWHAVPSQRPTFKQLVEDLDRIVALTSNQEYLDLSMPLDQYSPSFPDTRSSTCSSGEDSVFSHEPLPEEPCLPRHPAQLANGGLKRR
Sequence of human CYP2J2, CYP2J2 (gene 1573) (P51589 whole entry, looked up): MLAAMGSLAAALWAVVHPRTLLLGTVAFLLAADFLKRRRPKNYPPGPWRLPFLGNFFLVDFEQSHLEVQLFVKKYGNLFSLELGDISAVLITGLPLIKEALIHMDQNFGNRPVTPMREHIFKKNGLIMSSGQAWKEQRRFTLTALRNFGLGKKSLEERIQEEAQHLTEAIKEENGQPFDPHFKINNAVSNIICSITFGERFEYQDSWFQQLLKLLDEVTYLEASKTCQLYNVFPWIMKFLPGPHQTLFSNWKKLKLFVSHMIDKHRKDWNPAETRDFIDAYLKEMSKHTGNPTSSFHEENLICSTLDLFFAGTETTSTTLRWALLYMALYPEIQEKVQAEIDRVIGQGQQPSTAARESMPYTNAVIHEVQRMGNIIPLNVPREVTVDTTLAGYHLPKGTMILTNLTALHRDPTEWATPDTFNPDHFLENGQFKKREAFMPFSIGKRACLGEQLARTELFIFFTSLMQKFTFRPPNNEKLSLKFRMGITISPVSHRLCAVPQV
Sequence of rat CYP2D1, Cyp2d1 (gene 266684) (P10633 whole entry, looked up): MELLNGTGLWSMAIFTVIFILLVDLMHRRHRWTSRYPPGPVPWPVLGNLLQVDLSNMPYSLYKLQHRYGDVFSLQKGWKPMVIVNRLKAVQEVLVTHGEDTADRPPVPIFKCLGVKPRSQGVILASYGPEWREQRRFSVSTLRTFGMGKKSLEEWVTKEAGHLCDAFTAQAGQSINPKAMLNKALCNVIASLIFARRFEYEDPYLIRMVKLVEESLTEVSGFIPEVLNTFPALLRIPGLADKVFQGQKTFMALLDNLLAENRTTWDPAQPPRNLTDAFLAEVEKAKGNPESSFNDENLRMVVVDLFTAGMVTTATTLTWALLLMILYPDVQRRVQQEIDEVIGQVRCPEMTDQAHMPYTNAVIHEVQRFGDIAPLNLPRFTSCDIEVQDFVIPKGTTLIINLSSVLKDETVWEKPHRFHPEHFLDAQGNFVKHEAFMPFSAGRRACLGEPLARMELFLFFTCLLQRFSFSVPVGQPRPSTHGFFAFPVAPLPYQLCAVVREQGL
Sequence of rat Monoamine Oxidase, MAO-B, Central (MAOBC), Maob (gene 25750) (P19643 whole entry, looked up): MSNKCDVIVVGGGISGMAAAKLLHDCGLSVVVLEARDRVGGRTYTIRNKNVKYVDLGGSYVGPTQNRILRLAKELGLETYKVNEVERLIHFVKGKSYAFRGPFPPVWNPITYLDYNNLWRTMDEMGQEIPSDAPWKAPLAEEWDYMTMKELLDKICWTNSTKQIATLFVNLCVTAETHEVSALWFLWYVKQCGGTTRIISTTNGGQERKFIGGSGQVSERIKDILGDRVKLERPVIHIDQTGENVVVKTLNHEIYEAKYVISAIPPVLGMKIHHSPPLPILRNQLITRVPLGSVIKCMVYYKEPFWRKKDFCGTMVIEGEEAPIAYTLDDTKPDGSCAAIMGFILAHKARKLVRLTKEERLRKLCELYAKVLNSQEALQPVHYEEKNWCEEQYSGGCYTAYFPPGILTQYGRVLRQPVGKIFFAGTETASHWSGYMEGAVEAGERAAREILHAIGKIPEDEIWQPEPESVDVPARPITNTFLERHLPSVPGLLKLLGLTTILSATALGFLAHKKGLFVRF

OCCCCC(F)(F)C(F)(F)C(F)(F)C(F)(F)F
outcome [1]: inactive
outcome [2]: inactive

CCOC(=O)CC(=O)C(F)(F)C(F)(F)F
outcome [1]: inactive
outcome [2]: inactive

FC(F)(F)C(F)(F)C(F)(F)C(F)(F)C(F)(F)C(F)(F)C(F)(F)C(F)(F)F
outcome [1]: inactive
outcome [2]: inactive

CCCCCOC(=O)COc1cc(N2C(=O)C3=C(CCCC3)C2=O)c(F)cc1Cl
outcome [3]: inactive

O=S(=O)(O)C(F)(F)C(F)(F)C(F)(F)C(F)(F)C(F)(F)C(F)(F)C(F)(F)F
outcome [1]: inactive
outcome [2]: inactive

OCC(O)CC(F)(F)C(F)(F)C(F)(F)C(F)(F)F (stereo unspecified)
outcome [1]: inactive
outcome [2]: inactive

O=S(=O)(OCCOC(F)(F)F)C(F)(F)F
outcome [1]: inactive
outcome [2]: inactive

Oc1ccc(C(c2ccc(O)cc2)C(Cl)(Cl)Cl)cc1
AC50 [3]: 0.668 µM (active)
AC50 [4]: 1.06 µM (active)
AC50 [5]: 2.99 µM (active)
AC50 [6]: 0.615 µM (active)
outcome [7]: inactive
AC50 [8]: 2.7 µM (active)
AC50 [9]: 19.6 µM (active)
outcome [10]: inactive
AC50 [11]: 33.1 µM (active)
outcome [12]: inactive
outcome [13]: inactive
outcome [14]: inactive
AC50 [15]: 7.63 µM (active)
outcome [16]: inactive

C=CC(=O)OCC(F)(F)C(F)(F)C(F)(F)C(F)(F)C(F)(F)C(F)(F)C(F)(F)C(F)F
outcome [1]: inactive
outcome [2]: inactive

O=C(O)C=C(C(F)(F)F)C(F)(F)F
outcome [1]: inactive
outcome [2]: inactive
